Only some compounds are listed: those with a hit (about 3.3% of all), similar ones and a draw of the others.
TbPYK inhibitor: T. brucei pyruvate kinase inhibition; Q57TT1; TbPYK enzyme, Kinase-Glo Plus ATP luminescence, 45 min; Potency, µM (top dose mostly 76.8 µM), for the others: at the highest dose activity, negative = inhibition, most hits filed as inhibitors; actives 0.12% (n = 410,000); AID 624173; further: nearly all actives have a fitted effect of over 50% in size
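ADP (130 uM final) triggers the TbPYK reaction after compound addition; incubation is 45 min at room temperature. Kinase-Glo Plus is then added and luminescence imaged. Normalized data are fitted to concentration-effect curves.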
LmPK inhibitor: blocks Leishmania mexicana pyruvate kinase activity; Q27686; purified LmPK, Kinase-Glo ATP luminescence, 1 h; Potency, µM (series often up to 57.5 µM), without a hit: top-dose activity change, negative = inhibition, hits mostly inhibitors; actives 0.37% (n = 290,000); AID 1721
Target sequence (Q27686 whole entry, looked up): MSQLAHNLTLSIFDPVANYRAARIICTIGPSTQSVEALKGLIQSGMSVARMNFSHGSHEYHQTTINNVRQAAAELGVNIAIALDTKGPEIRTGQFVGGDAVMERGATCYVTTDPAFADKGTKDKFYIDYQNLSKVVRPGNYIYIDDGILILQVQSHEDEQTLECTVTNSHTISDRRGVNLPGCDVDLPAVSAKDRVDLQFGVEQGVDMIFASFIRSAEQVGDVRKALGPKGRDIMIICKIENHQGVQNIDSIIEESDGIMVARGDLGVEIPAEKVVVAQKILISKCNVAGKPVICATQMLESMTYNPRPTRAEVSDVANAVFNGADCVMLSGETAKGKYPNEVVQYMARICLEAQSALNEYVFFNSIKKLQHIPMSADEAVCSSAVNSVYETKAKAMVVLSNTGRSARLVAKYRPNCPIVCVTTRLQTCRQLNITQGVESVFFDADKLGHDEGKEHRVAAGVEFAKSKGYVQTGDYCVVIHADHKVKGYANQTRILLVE
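qHTS format; LmPK 0.1 nM; substrates PEP 0.5 mM and ADP 0.1 mM. One-hour room-temperature incubation, then coupled luciferase luminescence; 0.5 nM enzyme wells mark activation.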
Sm TGR inh: blocks Schistosoma mansoni thioredoxin glutathione reductase | purified TGR, DTNB reduction, TNB absorbance 405 nm | Potency, µM (doses to about 114 µM), for the others: top-dose activity change, negative = inhibition, hits mostly inhibitors | actives 3% (n = 360,000) | AID 485364; further: nearly all actives have a fitted effect of over 60% in size
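Kinetic colorimetric format: TGR-catalysed, NADPH-driven DTNB reduction monitored via TNB absorbance. Enzyme dispensed at 20 nM; compound exposure 15 min at room temperature before reaction start.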
RE007 growth inh: less growth of the S. pombe RE007 Vpr strain; S. pombe RE007 Vpr strain, BacTiter-Glo ATP luminescence, 24 h; Potency, µM (doses to about 92.2 µM), without a hit: top-dose activity change, negative = less growth, usual class: inhibitors; actives 0.21% (n = 360,000); AID 651644; active means well fitted falling curve with a large enough effect; inconclusive means small, poorly fitted or top-dose-only effect; inactive means no such curve, though single readings can be large or run the other way; further: nearly all actives have a fitted effect of over 50% in size
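Fission yeast strain RE007, carrying one chromosomally integrated HIV-1 vpr copy, was seeded at OD 0.01 in PMG+AL medium with 23 nL pinned compound. After 24 h at 30 °C and 99% humidity, viability was read by BacTiter-Glo luminescence.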
Giardia FBPA inh: inhibitors of Giardia lamblia fructose-1,6-bisphosphate aldolase. Potency, µM (top dose mostly 59.6 µM), inactives show at the highest dose activity, negative = inhibition, usual class: inhibitors. A8B2U2. purified Giardia FBPA. actives 0.71% (n = 290,000). AID 2451; further: nearly all actives have a fitted effect of over 55% in size
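Giardia FBPA (40 nM reagent) was preincubated 10 min at RT with compound (up to 57.5 uM final), then substrate plus GAPDH/TPI/NAD/arsenate coupling system with diaphorase/resazurin was added; resorufin fluorescence (525/598 nm) was read after 20 min.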
* = called active by the depositor; i = inactive; ? = inconclusive; nt = not tested or not shown; [ ] = remark or other dose. Unless noted, the call rests on the fitted dose curve; in most records, active means well fitted curve in the direction sought with a large enough effect; inconclusive means small, poorly fitted or top-dose-only effect, or another doubt; inactive means no such curve, though single readings can be large; an effect the other way counts as inactive or inconclusive. On the % scale 0 is the no-effect control and ±100 the full control effect; potency means the concentration at half of the fitted maximal effect.

SMILES	TbPYK inhibitor	LmPK inhibitor	Sm TGR inh	RE007 growth inh	Giardia FBPA inh
CCOC(=O)C1CCN(Cc2ccc(Cl)c(Cl)c2)CC1	10%	-5%	2%	9%	-17%
O=C(NCC(=O)N(Cc1ccco1)C(C(=O)NC1CCCC1)c1cccnc1)c1cccs1 (configuration not stated)	-1%	-1%	-29%	6%	2%
CCc1cc2c(=O)c(-c3nc4ccccc4n3C)c(C(C)C)oc2c(CN2CCN(C)CC2)c1O	-4%	1%	2%	6%	5%
Cc1ncc(C[n+]2csc(CCOC(=O)CC34CC5CC(CC(C5)C3)C4)c2C)c(N)n1	-3%	0%	45µM*	i	-20%
O=C(NCc1ccccc1)C1=C[C@H](c2ccc(Br)cc2)C[C@H](OCCCCO)O1	0%	nt	nt	6%	nt
CC(Cc1ccc(O)cc1)NCC(O)c1ccc(O)c(O)c1 (configuration not stated)	-11%	nt	nt	-12%	nt
O=C(Cc1c(-c2ccccc2)nc2ccc(Br)cn12)N1CCCC1	-1%	nt	nt	-11%	nt
COc1ccc(NS(=O)(=O)c2ccc(C)c(NC(=O)c3ccc(C)c(S(=O)(=O)N4CCOCC4)c3)c2)cc1	3%	-2%	-9%	-16%	-3%
O=C(c1ccco1)N1CCN(S(=O)(=O)c2cccc3nsnc23)CC1	-17%	-1%	-1%	7%	5%
Cc1ccc(C(=O)NC(N2CCCC2)C(Cl)(Cl)Cl)cc1 (configuration not stated)	5%	2%	35µM*	-1%	-1%
O=C(O)CCc1ccc(-c2cccs2)n1CC(=O)Nc1ccccc1C(F)(F)F	3%	2%	?	-13%	12%
Cc1c(C(c2ccc(O)cc2)c2c(O)c3ccccc3oc2=O)c(=O)n(-c2ccccc2)n1C (configuration not stated)	-13%	1%	14µM*	-15%	16%
CC(/C=N/Nc1ccc2nncn2n1)=C\c1ccccc1	4%	6%	45µM*	18%	3%
CCSc1nc2sc3c(c2c2[n+]1CC(CBr)O2)CCCC3 (configuration not stated)	-1%	2%	45µM*	2%	?
Cc1ccccc1NC(=S)NNC(=O)c1cccnc1	4.5µM*	18µM*	-6%	-5%	-4%
Cc1ccccc1-n1nc2c(c1NC(=O)c1ccco1)CS(=O)(=O)C2	-1%	0%	45µM*	-6%	-4%
O=C(CC(c1ccco1)S(=O)(=O)c1ccccc1)c1ccc(F)cc1 (configuration not stated)	-7%	-10%	1.6µM*	-7%	-1%
O=C(NCCCN1CCN(c2ccc(F)cc2)CC1)c1cc2c(Cl)nc3ccccc3c2s1	1%	nt	-1%	nt	nt
CCCCCCCC(=O)O[C@H](CC(=O)O)C[N+](C)(C)C	nt	nt	nt	nt	2%
Cc1ccsc1C(=O)Nc1ccc(C(=O)O)cc1	-32%	14µM*	-6%	?	7%
COc1cc(C(CCN2CCCCC2)c2c(OC)cc(OC)c3c(C)cc(=O)oc23)cc(OC)c1OC (configuration not stated)	-3%	2%	-7%	-23%	0%
CC1CCC(NC(=O)C2CC(O)CN2S(=O)(=O)c2ccc([N+](=O)[O-])cc2)CC1 (configuration not stated)	-9%	nt	nt	-7%	nt
Cc1c(Cl)ccc2c1NC(=O)C21NC(CCC(N)=O)[C@H]2C(=O)N(c3ccc(Cl)cc3)C(=O)[C@H]21 (some centres not stated)	-2%	8%	35µM*	12%	-9%
CN1C(=O)N(CC(=O)N2CCN(S(=O)(=O)c3ccc4c(c3)CCC4)CC2)C(=O)C12CCCCC2	6%	nt	4%	-12%	nt
Cc1ccc(/C=C2/C(=O)N(c3ccccc3)C(=S)N2C)o1	?	-10%	22µM*	?	-14%
SMILES	TbPYK inhibitor	LmPK inhibitor	Sm TGR inh	RE007 growth inh	Giardia FBPA inh
COC(=O)[C@H](CCSC)NC(=O)Cn1ccc(N)nc1=O	-3%	nt	-26%	-1%	nt
Cc1nn(-c2ccccc2)c2c1C(c1ccncc1)C(C#N)=C(N)O2 (configuration not stated)	-7%	-1%	-33%	?	-16%
Cc1ccc(Cn2c(CCC(=O)O)nc3ncccc3c2=O)cc1	-13%	2%	13%	-12%	0%
Cc1ccc(C)c(N=Nc2ccc(O)c3ncccc23)c1	-2%	0%	19%	8%	-1%
CC1(C)CC(=O)C(N=Nc2cc(S(=O)(=O)N3CCOCC3)ccc2Cl)=C(O)C1	5%	9%	10µM*	17%	-2%
N/C(Cc1ccc(Cl)cc1Cl)=N\OC(=O)Cc1cccs1	-3%	3%	-11%	-21%	2%
O=C(NCc1ccccc1)[C@@H]1C[C@H]1[C@@H](NP(=O)(c1ccccc1)c1ccccc1)c1ccccc1	-12%	0%	-20%	0%	7%
O=[N+]([O-])c1cc(S(=O)(=O)NCCCN2CCOCC2)ccc1Cl	-3%	-7%	45µM*	13%	-12%
O=C(NCc1ccccc1)c1nc(S(=O)(=O)Cc2ccccc2)ncc1Cl	-6%	-4%	8.9µM*	-6%	nt
Cc1cccc(CN2CCc3c([nH]c4ccccc34)C2C(C)(C)C)n1 (configuration not stated)	-12%	0%	16µM*	3%	-24%
Cc1ccc(-c2cc(-c3ccc(F)cc3)c(C#N)c(N)n2)o1	?	-21%	20µM*	?	?
O=C(CBr)N1CCc2ccccc2C(c2ccccc2)C1 (configuration not stated)	?	-14%	3.5µM*	-1%	-11%
COc1cccc(/C=N/n2c(C3CCCCC3)n[nH]c2=S)c1OC	5.6µM*	0%	-5%	8%	9%
Cc1ccn2c(=O)nc(SCC(=O)NCc3ccco3)nc2c1	-2%	nt	35µM*	-15%	nt
COC(=O)C1=C(C)N=c2s/c(=C3\C(=O)Nc4ccccc43)c(=O)n2C1c1ccccc1 (configuration not stated)	nt	-4%	50µM*	nt	?
O=C(Nc1cccc(C(F)(F)F)c1)C1CCN(c2nnc(-n3cccc3)s2)CC1	1%	nt	4%	nt	nt
Cc1cc(C)nc(NC(=O)C(c2ccccc2)c2ccccc2)n1	-3%	-1%	0%	1%	-4%
O=C(Nc1cccc(C(F)(F)F)c1)c1cccnn1	0%	-8%	89µM*	-14%	-4%
O=C(c1ccc(Br)o1)N1CCN(c2ccccn2)CC1	1%	1%	-1%	-3%	5%
C#CCNC(=O)C1=C[C@@H](c2ccc(Br)cc2)C[C@@H](OCc2ccc(CO)cc2)O1	4%	0%	45µM*	7%	-12%
CC(CCc1ccccc1)NC(=O)COC(=O)c1ccc(S(C)(=O)=O)c([N+](=O)[O-])c1 (configuration not stated)	-2%	-8%	1.8µM*	17%	1%
Cc1[nH]c2ccccc2c1C(c1ccncc1)N1CCN(c2ccccc2F)CC1 (configuration not stated)	-2%	-1%	3.5µM*	7%	-2%
CC(Nc1ccc2c(c1)OCCO2)C(=O)N1CCc2ccccc21 (configuration not stated)	-24%	-4%	-34%	9%	-9%

Bioassay records: PubChem BioAssay, National Center for Advancing Translational Sciences (NCATS)
